Results taken from PubChem BioAssay AID2283371 (EPA ToxCast).
Records with an inconclusive call do not appear. Activity calls are given as the source filed them. Rule for the calls: active = hit-call score of the fitted dose curve at least 0.9, where 1 is the maximum; inconclusive = response in the unintended direction; inactive = score below 0.9.

Molecular target: rat Adenosine Transporter (Adot), Slc29a1 (gene 63997) (UniProt O54698)
Assay: NVS_TR_rAdoT: NovaScreen (NVS) Transporter Assay for rat Adenosine Transporter (Adot)
Procedure: NVS_TR_rAdoT is a biochemical, single-readout assay that uses extracted gene-proteins from Rat forebrain membranes in a tissue-based cell-free assay. Measurements were taken 1 hour after chemical dosing in a 48-well plate.NVS_TR_rAdoT is one of one assay component(s) measured or calculated from the NVS_TR_rAdoT assay. It is designed to make measurements of radioligand binding, a form of binding reporter, as detected with scintillation counting signals by Filter-based radiodetection technology.Data from the assay component NVS_TR_rAdoT was analyzed into 1 assay endpoint. This assay endpoint, NVS_TR_rAdoT, was analyzed in the positive analysis fitting direction relative to DMSO as the negative control and baseline of activity. Using a type of binding reporter, loss-of-signal activity can be used to understand changes in the binding as they relate to the gene Slc29a1. Furthermore, this assay endpoint can be referred to as a primary readout, because the performed assay has only produced 1 assay endpoint. To generalize the intended target to other relatable targets, this assay endpoint is annotated to the transporter intended target family, where the subfamily is nucleoside transporter.
Binding assays used specific radioligands (tritiated, iodinated) with non-radioactive competitive displacement ligands in agonist or antagonist protocols (as indicated) and various reference compounds and inhibitors to titrate specific binding to receptors and transporters. Most enzyme assays (CYPs, kinases, phosphatases, proteases, HDACs) used recombinant protein and specific substrates (fluorescence mostly, some colorimetric and radioactive) and inhibitors, followed by a biochemical separation of substrate and product. All assays for the biochemical HTS were initially run in duplicate at a single concentration (10 uM for CYP450 assays and 25 uM for all others). Assay-chemical combinations meeting a pre-defined threshold (e.g., 30% inhibition and other criteria defined below) were then run in singleton concentration-response format with maximum concentration of 20 uM for CYPs and 50 uM for all others. Each assay was run with positive and negative controls, and concurrent controls on every plate. The follow-up (secondary) screen tested active chemical-pairs in concentration series, as well as a few additional assays not tested in the primary screen, some selected negative inactives, and several cases re-run in the concentration series for confirmatory purposes.

Chain of rat Adenosine Transporter (Adot), Slc29a1 (gene 63997) (O54698 whole entry, looked up): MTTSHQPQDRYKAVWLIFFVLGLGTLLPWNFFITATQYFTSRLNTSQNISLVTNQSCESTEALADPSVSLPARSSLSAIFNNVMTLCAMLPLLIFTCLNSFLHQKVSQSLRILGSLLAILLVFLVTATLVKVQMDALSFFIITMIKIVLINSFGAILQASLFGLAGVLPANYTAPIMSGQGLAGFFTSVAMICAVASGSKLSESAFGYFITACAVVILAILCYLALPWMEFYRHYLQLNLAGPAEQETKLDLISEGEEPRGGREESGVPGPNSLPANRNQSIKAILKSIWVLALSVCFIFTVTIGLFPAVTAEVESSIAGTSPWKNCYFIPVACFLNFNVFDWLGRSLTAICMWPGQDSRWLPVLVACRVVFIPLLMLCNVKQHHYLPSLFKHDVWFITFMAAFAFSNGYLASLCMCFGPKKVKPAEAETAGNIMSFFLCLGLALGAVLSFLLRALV

Q: `Cc1oc(-c2ccccc2)nc1CCOc1cccc2c1ccn2CCC(=O)O` was tested. Which outcome did it give?
A: inactive

Q: With `Cn1c(=O)c2c(ncn2C)n(C)c1=O` as the molecule, how does the outcome read?
A: inactive

Q: Which outcome does the source give for `CCOP(=S)(Oc1ccc([N+](=O)[O-])cc1)c1ccccc1` (configuration not stated) here?
A: inactive

Q: How did the AC50 turn out when `COc1ccc2cc(S(=O)(=O)N[C@H](CC(=O)N[C@H](Cc3ccc(CN4[C@H](C)CCC[C@@H]4C)cc3)C(=O)N(C)C(C)C)c3ccc4c(c3)OCO4)ccc2c1` was run?
A: 7.85 µM (active)

Q: How did the outcome turn out when `O=S(=O)(O)C(F)(F)C(F)(F)C(F)(F)C(F)(F)C(F)(F)C(F)(F)C(F)(F)C(F)(F)F` was run?
A: inactive

Q: For `S=C1NCCN1`, which outcome is on record?
A: inactive

Q: For `CC[C@H]1OC(=O)[C@H](C)[C@@H](O[C@H]2C[C@@](C)(OC)[C@@H](O)[C@H](C)O2)[C@H](C)[C@@H](O[C@@H]2O[C@H](C)C[C@H](N(C)C)[C@H]2O)[C@](C)(O)C[C@@H](C)C(=O)[C@H](C)[C@@H](O)[C@]1(C)O`, which AC50 is on record?
A: 6.47 µM (active)

Q: Which outcome does the source give for `O=C(O)C(F)(F)C(F)(F)C(F)(F)C(F)(F)C(F)(F)C(F)(F)C(F)(F)F` here?
A: inactive

Q: For `COc1cc2c(c(OC)c1OC)-c1ccc(OC)c(=O)cc1[C@@H](NC(C)=O)CC2`, which outcome is on record?
A: inactive

Q: With `CCCCC(CC)COC(=O)c1ccc(C(=O)OCC(CC)CCCC)c(C(=O)OCC(CC)CCCC)c1` (configuration not stated) as the molecule, how does the outcome read?
A: inactive

Q: For `Oc1ccc(Cl)cc1Cl`, which outcome is on record?
A: inactive

Q: `S=C(S)NCCNC(=S)S.[Mn+2].[S-]C([S-])=NCCN=C([S-])[S-].[Zn+2]` was tested. Which outcome did it give?
A: inactive
